From PubChem BioAssay AID504444 (National Center for Advancing Translational Sciences (NCATS), 2011)
Out of some 360,000 compounds screened, about 7,500 (2.1%) were called active. Entries that show only a call come without a potency. About 20% were inconclusive and are not listed. Calls come from the whole dose curve; as a rule, active = well fitted inhibition curve with a large enough effect; inconclusive = small, poorly fitted or top-dose-only effect, or effect the other way; inactive = flat fitted curve, though single readings scatter. Many of the other results were omitted from the sample, so actives are more common in it than they were.
Potency is the fitted concentration of half-maximal effect.

Assay: Nrf2 qHTS screen for inhibitors; note: nearly all actives have a fitted effect of over 60% in size
Conditions: A549 ARE-Fluc reporter, luciferase luminescence, 18-24 h; series mostly up to 46 µM
Outline: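 In this cell-based qHTS, ARE-driven firefly luciferase in A549 cells reports Nrf2 activity; the luminescent signal after BugLite lysis is the measured value, with a prior CellTiter-Fluor read for cell health.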
For O=C(O)C1CCCN(S(=O)(=O)c2cccc3cccnc23)C1 (centres undefined), the Potency was “inactive”.
With O=C(NNS(=O)(=O)c1ccc(F)cc1)c1ccc([N+](=O)[O-])cc1Cl the Potency was “inactive”.
With CCOc1ccccc1NC(=O)COc1ccc(S(=O)(=O)N2CCCC2)cc1 the Potency was “inactive”.
With NS(=O)(=O)c1ccc(CCNc2nc(C(F)(F)F)nc3ccccc23)cc1 the Potency was 23.1 µM (active).
For COc1ccc(-c2cc(C(F)(F)F)n3nc(-c4ccccc4)cc3n2)cc1OC, the Potency was “inactive”.
For O=C1/C(=C\c2ccc(O)cc2)CCC1CNc1ccc(Cl)cc1 (centres undefined), the Potency was “inactive”.
For CC(=O)c1cccc(S(=O)(=O)N2CCC(n3nnc4cc(F)ccc43)CC2)c1, the Potency was “inactive”.
In the case of CCOC(=O)c1ccccc1C(=O)N1CCOCCOCCOCC1, the Potency is reported as “inactive”.
With COc1ccc(COC(=O)c2ccc(Cl)c(S(=O)(=O)N3CCOCC3)c2)cc1F the Potency was “inactive”.
In the case of COc1ccc(S(=O)(=O)N2CCN(C(=S)NCC3CCCO3)CC2)cc1OC (centres undefined), the Potency is reported as “inactive”.
With O=C(N/N=C/c1ccccn1)c1ccc(S(=O)(=O)N2CCCCCC2)cc1 the Potency was “inactive”.
In the case of COc1ccccc1N1CCN(CCCNC(=O)c2cnn(-c3ccccc3Cl)c2C2CCN(C(=O)OC(C)(C)C)CC2)CC1, the Potency is reported as “inactive”.
For CCC1(C)Cc2c(sc3nc4n(c(=O)c23)CCCS4)CO1 (centres undefined), the Potency was “inactive”.
With Nc1c(C(=O)NCc2ccccc2)sc2nc3c(cc12)C(=O)CCC3 the Potency was “inactive”.
In the case of O=C(Nc1cc(S(=O)(=O)Nc2ccc(Cl)cc2)ccc1O)c1ccc(F)cc1F, the Potency is reported as “inactive”.
With Cc1cc(-c2ccc(C)c(S(=O)(=O)NC(C)Cc3ccco3)c2)on1 (centres undefined) the Potency was 18.4 µM (active).
With Cc1cccc(N2CCN(C3=C(c4ccccc4)C(=O)c4ccccc43)CC2)c1C the Potency was “inactive”.
With NS(=O)(=O)c1ccc(NC(=O)CSc2nnc3c(n2)[nH]c2ccccc23)cc1 the Potency was “inactive”.
With CSc1ncc(Cl)c(C(=O)Nc2ccc(S(=O)(=O)N3CCCC(C)C3)cc2)n1 (centres undefined) the Potency was “inactive”.
With O=C(CCC(=O)N1CCN(S(=O)(=O)c2ccc(Cl)cc2)CC1)NCc1cccc(C(F)(F)F)c1 the Potency was 8.2 µM (active).
In the case of O=C(Nc1ccc(C(=O)N2CCOCC2)cc1)Nc1cccc(C(F)(F)F)c1, the Potency is reported as “inactive”.
In the case of COC(=O)c1ccc(N2CCOCC2)c(NC(=O)c2ccc3c(c2)OCCO3)c1, the Potency is reported as “inactive”.
In the case of CC1CCN(C(=O)c2cccc(S(=O)(=O)N3CCCc4ccccc43)c2)CC1, the Potency is reported as “inactive”.
With Cc1nn(Cc2ccc(F)cc2)c(C)c1NC(=O)c1cccnc1Cl the Potency was “inactive”.
In the case of CCc1cc2c(NC(Cc3ccccc3)C(=O)O)ncnc2s1 (centres undefined), the Potency is reported as “inactive”.
In the case of CCOC(=O)c1c(-c2ccccc2)oc2ccc(OCC(N)=O)cc12, the Potency is reported as “inactive”.
For CC[C@]12c3[nH]c4ccc(OC)cc4c3CCN1C(=O)C(CC(=O)NCc1ccco1)C[C@@H]2C(=O)N1CCN(C(=O)C2CC2)CC1 (some centres undefined), the Potency was “inactive”.
For CCN(CC)CCNC(=O)Cn1ncc2c3ccccc3n(Cc3ccccc3C)c2c1=O, the Potency was “inactive”.
In the case of COc1ccc(NC(=O)c2cnc(NS(=O)(=O)c3ccccc3)nc2)cc1, the Potency is reported as “inactive”.
For Cc1ccc(S(=O)(=O)N2CCC(C(=O)Nc3cc(C)ccc3C)CC2)cc1, the Potency was “inactive”.
With O=C(NCC12CC3CC(CC(C3)C1)C2)c1cc2nc(-c3ccccc3)cc(C(F)(F)F)n2n1 the Potency was “inactive”.
For Brc1c(CSc2nncc3ccccc23)nc2ccccn12, the Potency was 8.2 µM (active).
With COc1cccc(C2c3c(ncn(-c4cccc(Br)c4)c3=N)Oc3ccc4ccccc4c32)c1 (centres undefined) the Potency was “inactive”.
In the case of COc1cccc(Cn2c(SCc3ccc(C(=O)N4CCCCC4)cc3)nc3ccncc32)c1, the Potency is reported as 18.4 µM (active).
For CCCCN(CC)CCCNC(=O)CS(=O)(=O)Cc1nc(-c2cccc(OC)c2)oc1C, the Potency was “inactive”.
With O=C(Cc1ccc(NC(=O)C2CCCN(C(=O)C3CCCCC3)C2)cc1)Nc1cccc(C(=O)N2CCCCC2)c1 (centres undefined) the Potency was “inactive”.
For COc1ccc(NS(=O)(=O)c2ccc(C(=O)Nc3c(C)n(C)n(-c4ccccc4)c3=O)cc2)cc1, the Potency was “inactive”.
In the case of CCOC(=O)c1cnc(-n2nc(C)cc2C)nc1Nc1cccc(C(C)=O)c1, the Potency is reported as “inactive”.
With CC(=O)OC(C)C[N+](C)(C)C (centres undefined) the Potency was 0.461 µM (active).
With Cc1ccc(-c2cn3c(n2)sc2cc(C(=O)NCCCc4ccccc4)ccc23)cc1 the Potency was “inactive”.
For Cc1oc2c(F)c(F)c(F)c(F)c2c1S(=O)(=O)Nc1cccc(C(F)(F)F)c1, the Potency was 8.2 µM (active).
In the case of CCOC(=O)c1ccc(NC(=O)c2ncn(-c3ccccc3)n2)cc1, the Potency is reported as “inactive”.
In the case of Cc1ccccc1NC(=O)c1cc(S(=O)(=O)Nc2cccc(C(=O)O)c2)ccc1Cl, the Potency is reported as “inactive”.
For CC1CCCN(S(=O)(=O)c2ccc(C(=O)Nc3nnc(-c4ccncc4)o3)cc2)C1 (centres undefined), the Potency was 8.2 µM (active).
In the case of Cc1ccc(OCc2nc(C#N)c(N3CCCC3)o2)cc1, the Potency is reported as “inactive”.
For O=C(CN1C(=O)NC2(CCCCCC2)C1=O)NCc1ccc(F)cc1, the Potency was “inactive”.
For COc1cccc(CNC(=O)c2n[nH]c3ccccc23)c1, the Potency was “inactive”.
With COc1ccc(Cl)cc1NC(=O)Cn1c(=O)c2ccccc2n2nncc12 the Potency was “inactive”.
In the case of COc1ccc(NC(=O)CNC(=O)Cc2ccccc2)cc1OC, the Potency is reported as “inactive”.
With Cc1cc(C)n2ncc(C(=O)N3CCCC3)c2n1 the Potency was “inactive”.
For Cc1ccccc1C(=O)NCCN=C1NS(=O)(=O)c2ccccc21, the Potency was “inactive”.
In the case of CC(=O)c1c(C)[nH]c(C(=O)COC(=O)c2cccs2)c1C, the Potency is reported as “inactive”.
With Cc1ccc(S(=O)(=O)N(C)CC(=O)NCC(c2ccc(F)cc2)N2CCOCC2)cc1 (centres undefined) the Potency was “inactive”.
In the case of O=[N+]([O-])c1ccc(N=NNc2ccc([N+](=O)[O-])cc2)cc1, the Potency is reported as “inactive”.
With CCOc1ccc(CNC(=O)C2CCCN(S(=O)(=O)N(CC)c3ccc(OCC)cc3)C2)cc1 (centres undefined) the Potency was 16.4 µM (active).
For O=C(CSc1nc2ccccc2c(=O)n1CCCO)N1CCc2ccccc21, the Potency was “inactive”.
For CCCCCc1ccc(-c2ccc(OCC)cc2)nc1, the Potency was 0.366 µM (active).
For CC(C)(C)c1cc(C(=O)NN)n(Cc2ccc(Cl)cc2Cl)n1, the Potency was “inactive”.
For CCCC12CN3CC(CCC)(CN(C1)C3c1c[nH]c3ccc(OC)cc13)C2=O (centres undefined), the Potency was “inactive”.
